Source: PubChem BioAssay (NCATS)
Inconclusive results are not listed. A call without a number means that no potency is given here. Calls of active or inactive are those of the source. The call rests on the fitted dose curve; in most records, active means well fitted curve in the direction sought with a large enough effect; inconclusive means small, poorly fitted or top-dose-only effect, or another doubt; inactive means no such curve, though single readings can be large; an effect the other way counts as inactive or inconclusive.

Assays:
[1] = target: Aldehyde dehydrogenase, mitochondrial (Homo sapiens) (UniProt P05091); test: qHTS for Inhibitors of the Aldehyde Dehydrogenase Family (ALDH2) Primary screen (AID 2061308); further: nearly all actives have a fitted effect of over 55% in size
[2] = target: Retinaldehyde dehydrogenase 3 (Homo sapiens) (UniProt P47895); test: qHTS for Inhibitors of the Aldehyde Dehydrogenase Family (ALDH1A3) Primary screen (AID 2061315)

**Q.** With `CNc1oc(-c2cccc(Cl)c2Cl)nc1C#N` as the compound, how does the Potency [1] read?
**A.** inactive

**Q.** What about the Potency [2] of the same compound?
**A.** inactive

**Q.** What does the source list for `O=C(O)c1ccc(O)c2ncc(-c3n[nH]nc3-c3ccccc3)cc12`?
**A.** Potency [1]: inactive; Potency [2]: inactive

**Q.** Which results are given for `O=C(OCC#CCSc1nnc(-c2c[nH]c3ccccc23)o1)c1ccc(F)cc1`?
**A.** Potency [1]: inactive; Potency [2]: inactive

**Q.** How did the Potency [1] turn out when `CC(=O)c1ccc(N2CCN(S(=O)(=O)c3ccc4[nH]c(=O)oc4c3)CC2)cc1` was run?
**A.** inactive

**Q.** And the Potency [2]?
**A.** inactive

**Q.** With `O=C1NC(=O)/C(=C/c2cccn2-c2ccc(P(=O)(O)O)cc2)N1` as the compound, how does the Potency [1] read?
**A.** inactive

**Q.** What about the Potency [2] of the same compound?
**A.** inactive

**Q.** How did the Potency [1] turn out when `CCCn1c(-c2ccc(F)cc2)nc2c(NCCN3CCSCC3)nc(C)nc21` was run?
**A.** inactive

**Q.** And the Potency [2]?
**A.** inactive

**Q.** For `CC(=O)O[C@@H]1CC[C@@]2(C)C(CC[C@]3(C)C2[C@H](O)C=C2[C@H]4[C@@H](C)[C@H](C)CC[C@]4(C)CC[C@]23C)[C@@]1(C)C(=O)O` (stereo partly drawn), which Potency [1] is on record?
**A.** inactive

**Q.** And the Potency [2]?
**A.** inactive

**Q.** Which results are given for `COc1ccc2nc(-c3ccccc3OC)sc2c1`?
**A.** Potency [1]: inactive; Potency [2]: inactive

**Q.** What does the source list for `CCc1ccccc1C(=O)N1CCc2cc(-c3nc(NC(=O)Cc4ccc5c(c4)OCO5)sc3C)ccc21`?
**A.** Potency [1]: inactive; Potency [2]: inactive

**Q.** With `O=C(Nc1ccc(Cl)cc1)Nc1nnc(-c2ccncc2)s1` as the compound, how does the Potency [1] read?
**A.** inactive

**Q.** And the Potency [2]?
**A.** inactive

**Q.** Which results are given for `COc1cccc(-c2nc3cc(NC(=O)c4ccc(C)c([N+](=O)[O-])c4)ccc3o2)c1`?
**A.** Potency [1]: inactive; Potency [2]: inactive

**Q.** What does the source list for `COc1cccc(C2c3c(ncn(-c4cccc(Br)c4)c3=N)Oc3ccc4ccccc4c32)c1` (stereo not drawn)?
**A.** Potency [1]: inactive; Potency [2]: inactive

**Q.** Which results are given for `COc1cc(F)c(S(=O)(=O)N2CCCN(S(=O)(=O)c3ccc(NC(C)=O)cc3)CC2)c(F)c1`?
**A.** Potency [1]: inactive; Potency [2]: inactive

**Q.** For `COC(=O)c1ccc(Nc2nc(-c3ccncc3)nc3ccccc23)cc1OC`, which Potency [1] is on record?
**A.** inactive

**Q.** What about the Potency [2] of the same compound?
**A.** inactive

**Q.** How did the Potency [1] turn out when `Cc1cc(C)n2ncc(C(=O)NCC(C)C)c2n1` was run?
**A.** inactive

**Q.** And the Potency [2]?
**A.** inactive

**Q.** How did the Potency [1] turn out when `c1nc(NCc2ccc3c(c2)OCO3)c2cc(-c3ccc4c(c3)OCCO4)ccc2n1` was run?
**A.** inactive

**Q.** What about the Potency [2] of the same compound?
**A.** inactive

**Q.** Which results are given for `Cc1ccc(-c2cc(C(=O)O)c3cccc(C)c3n2)cc1C`?
**A.** Potency [1]: inactive; Potency [2]: inactive

**Q.** With `COc1cccc(C2c3c(ncn(-c4ccc(F)cc4)c3=N)Oc3ccc4ccccc4c32)c1` (stereo not drawn) as the compound, how does the Potency [1] read?
**A.** inactive

**Q.** And the Potency [2]?
**A.** inactive

**Q.** With `COc1cccc(C2c3c(ncn(-c4ccc(-c5ccccc5)cc4)c3=N)Oc3ccc4ccccc4c32)c1` (stereo not drawn) as the compound, how does the Potency [1] read?
**A.** inactive

**Q.** What about the Potency [2] of the same compound?
**A.** inactive

**Q.** Which Potency [1] does the source give for `O=[S+]([O-])(Nc1ccc(-c2nc3ccccc3[nH]2)cc1)c1ccc2c(c1)CCO2` here?
**A.** inactive

**Q.** And the Potency [2]?
**A.** inactive

**Q.** Which results are given for `COc1ccc(C2c3c(n(Cc4ccccc4)cnc3=N)Oc3ccc4ccccc4c32)cc1OC` (stereo not drawn)?
**A.** Potency [1]: inactive; Potency [2]: inactive

**Q.** How did the Potency [1] turn out when `O=C1C[C@]23C=CCN4CCC5c6cc7c(cc6N1[C@@]5(CC2)C43)OCO7` (stereo partly drawn) was run?
**A.** inactive

**Q.** And the Potency [2]?
**A.** inactive

**Q.** What does the source list for `O=C(COC(=O)CNC(=O)c1ccccc1)Nc1cc(C(F)(F)F)ccc1Cl`?
**A.** Potency [1]: inactive; Potency [2]: inactive

**Q.** For `Cc1nc(NCCO)c2nc(-c3ccccc3)n(CCN(C)C)c2n1`, which Potency [1] is on record?
**A.** inactive

**Q.** And the Potency [2]?
**A.** inactive

**Q.** Which Potency [1] does the source give for `Fc1cc(Nc2nc(-c3ccncc3)nc3ccccc23)ccc1-c1ccc(F)c(F)c1F` here?
**A.** inactive

**Q.** And the Potency [2]?
**A.** inactive

**Q.** How did the Potency [1] turn out when `O=C(Nc1ncc(Cc2ccc(C(F)(F)F)cc2)s1)c1ccc(-c2ccccc2)o1` was run?
**A.** inactive

**Q.** And the Potency [2]?
**A.** inactive

**Q.** `CCCCCN1CCC(C(=O)Nc2ccc([S+](=O)([O-])Nc3nccs3)cc2)CC1` was tested. Which Potency [1] did it give?
**A.** inactive

**Q.** What about the Potency [2] of the same compound?
**A.** inactive

**Q.** How did the Potency [1] turn out when `Cc1ccc(OCCn2c(CCNC(=O)c3ccc4cc[nH]c4c3)nc3ccccc32)cc1` was run?
**A.** inactive

**Q.** What about the Potency [2] of the same compound?
**A.** inactive

**Q.** Which results are given for `Cc1cc2c(s1)c1cnn(Cc3ccccc3C)c(=O)c1n2C`?
**A.** Potency [1]: inactive; Potency [2]: inactive

**Q.** How did the Potency [1] turn out when `Cc1cc(NS(=O)(=O)c2ccc(NC(=O)c3ccc(Cl)c(Cl)c3)cc2)no1` was run?
**A.** inactive

**Q.** What about the Potency [2] of the same compound?
**A.** inactive

**Q.** For `O=C(O)c1ccc2c(c1)C(=O)N([C@H](Cc1ccc(Cl)cc1)C(=O)O)C2=O`, which Potency [1] is on record?
**A.** inactive

**Q.** What about the Potency [2] of the same compound?
**A.** inactive

**Q.** Which Potency [1] does the source give for `O=C(OCc1c(-c2ccccc2)no[n+]1[O-])c1ccccc1` here?
**A.** inactive

**Q.** And the Potency [2]?
**A.** inactive

**Q.** How did the Potency [1] turn out when `Cc1ccc(S(=O)(=O)Nc2ccccc2C(=O)Nc2nccs2)cc1` was run?
**A.** inactive

**Q.** What about the Potency [2] of the same compound?
**A.** inactive

**Q.** Which Potency [1] does the source give for `Cc1noc(-c2sc3c(c2-c2nc4ccccc4s2)CCNC3)n1` here?
**A.** inactive

**Q.** What about the Potency [2] of the same compound?
**A.** inactive

**Q.** Which results are given for `c1cncc(CNc2ncnc3ccc(-c4cccnc4)cc23)c1`?
**A.** Potency [1]: inactive; Potency [2]: inactive

**Q.** `COC1=CC(=O)C[C@@H](C)[C@@]12Oc1c(Cl)c(OC)cc(OC)c1C2=O` was tested. Which Potency [1] did it give?
**A.** inactive

**Q.** What about the Potency [2] of the same compound?
**A.** inactive

**Q.** `CCCn1c(-c2ccc(F)cc2)nc2c(NC3CC4CCC(C3)N4C)nc(C)nc21` (stereo not drawn) was tested. Which Potency [1] did it give?
**A.** inactive

**Q.** And the Potency [2]?
**A.** inactive

**Q.** How did the Potency [1] turn out when `N#Cc1nc(Nc2cc(F)cc(F)c2)c2ncn(CCCO)c2n1` was run?
**A.** inactive

**Q.** What about the Potency [2] of the same compound?
**A.** inactive

**Q.** Which Potency [1] does the source give for `NC(=O)Nc1cc(-c2ccc(CN3CCOCC3)c(F)c2)sc1C(=O)N[C@H]1CCCNC1` here?
**A.** inactive

**Q.** And the Potency [2]?
**A.** inactive
